According to PubChem BioAssay (Tox21):
Inconclusive results are not listed. Values without a mark were called inactive. Activity calls are given as the source filed them. Calls come from the whole dose curve.

Assay: p53 small molecule agonists, cell-based qHTS assay with human liver microsomes: qHTS cell viability counter screen (AID 1963579); note: nearly all actives have a fitted effect of over 45% in size
Conditions: p53RE-bla HCT-116 viability, ATP luminescence, 16 h, HLM; series mostly up to 66 µM; activity change, negative = cytotoxicity: at the top concentration
Source text: National Center for Advancing Translational Sciences [NCATS]
Division of Preclinical Innovation [DPI]
U.S. Environmental Protection Agency [EPA]
National Institutes of Environmental Health Sciences [NIEHS]
National Toxicology Program [NTP]
U.S. Food and Drug Administration [FDA]
p53, a tumor suppressor protein, is activated following cellular insult, including DNA damage and other cellular stresses. The activation of p53 regulates cell fate by inducing DNA repair, cell cycle arrest, apoptosis, or cellular senescence. The activation of p53, therefore, is a good indicator of DNA damage and other cellular stresses. […] The activation of the reporter gene under culture conditions can be detected by fluorescence intensity. This cell line was used to screen the Tox21 10K compound library in the condition of presence of human liver microsomes and to identify agonists that activate the p53 signaling pathway after in vitro metabolic activation (Ooka et al., Archive of Toxicology 96:1975-1987, 2022).
Tox21 Assay Protocol Summary:
The p53RE-bla cells were dispensed at 4,000cells/3ul/well in 1536-well black-clear bottom plates. After the assay plates were incubated at 37 C, 5% CO2 incubator for 5 hours, 23 nL of compounds dissolved in DMSO, positive controls or DMSO only was transferred to the assay plate. Following compound addition, 3 uL of human liver microsomes (XenoTech, Kansas City, KS) at final concentration of 0.5 mg/mL and 1uL of B-Nicotinamide adenine dinucleotide 2'-phosphate (NADPH) at final concentration of 0.5 mg/mL were transferred to the assay plate. The plates were incubated at 37 C for 16 hours. 1 uL of LiveBLAzer detection mixture was added to each well and the plates were incubated at room temperature in the dark for 2 h. Fluorescence intensity at 460 and 530 nm emission and 405 nm excitation were measured by an Envision plate reader. For cell viability readout that measures cytotoxicity, 4 ul/well of CellTiter-Glo reagent was added into the assay plates using a Flying Reagent Dispenser. After 30 min incubation at room temperature, the luminescence intensity in the plates was measured using a ViewLux plate reader.
% is set by controls: 0 for no effect and ±100 for the full control effect; potency is the fitted concentration of half-maximal effect.

Row | Structure (SMILES) | activity change, negative = cytotoxicity | Potency
1 | CC(CC(=O)Cl)CC(C)(C)C (stereo not given) | 5.39% | –
2 | CC(=O)/C=C/C=C1/C2CCC(C2)C1(C)C (stereo not given) | -25.2% [at 30.3 µM] | –
3 | CC(C)n1nc(-c2cc3cc(O)ccc3[nH]2)c2c(N)ncnc21 | -4.07% [at 30.3 µM] | –
4 | CC(COc1ccccc1)NN (stereo not given) | -0.151% [at 30.3 µM] | –
5 | CC(=O)OCC(C)OC(C)=O (stereo not given) | 24.9% | –
6 | CCOc1ccc(OCC)c(Cl)c1 | 2.91% | –
7 | CN(c1nccc(=O)[nH]1)C1CCN(c2nc3ccccc3n2Cc2ccc(F)cc2)CC1 | -4.34% [at 30.3 µM] | –
8 | Cc1ccc2ccc(Cl)cc2n1 | -7.93% [at 30.3 µM] | –
9 | Cc1c(Cl)c(=O)oc2cc(O)ccc12 | -6.6% | –
10 | CCOC(=O)CC(=O)C(=O)OCC | -19.9% | –
11 | C[C@H](CCC(=O)O)[C@H]1CC[C@H]2[C@@H]3[C@H](O)C[C@@H]4C[C@H](O)CC[C@]4(C)[C@H]3CC[C@]12C | -0.146% | –
12 | C[C@@H](c1ncncc1F)C(O)(Cn1cncn1)c1ccc(F)cc1F (stereo not given in full) | -0.384% [at 30.3 µM] | –
13 | Cn1c(=O)c2c(ncn2CC2OCCO2)n(C)c1=O | -11.1% [at 30.3 µM] | –
14 | CCCC(CC)c1ccccc1 (stereo not given) | -1.09% | –
15 | Nc1cc(N)cc(C(=O)O)c1 | 1.27% | –
16 | COc1ccc(/C=C/c2cc(OC)cc(=O)o2)cc1 | -0.823% [at 30.3 µM] | –
17 | CC1=CCC(C(C)C)C=C1 (stereo not given) | -0.307% | –
18 | Cc1c(C(=O)O)cccc1[N+](=O)[O-] | – | 23.3 µM (active)
19 | O=C(O)CCSSCCC(=O)O | 4.44% | –
20 | Cc1ccc(Cl)c(N)c1Cl | – | 18.2 µM (active)

Row | Structure (SMILES) | activity change, negative = cytotoxicity | Potency
21 | CC(C)C(O)(c1ccc(OC(F)(F)F)cc1)c1cncnc1 (stereo not given) | -16.4% | –
22 | O=C(NN1CCCC1)NS(=O)(=O)c1ccc(Cl)cc1 | 13.2% [at 30.3 µM] | –
23 | BrCCOc1ccccc1 | 4.08% | –
24 | CNc1ccc([N+](=O)[O-])cc1 | 1.21% | –
25 | CCCNC(C)(C)COC(=O)c1ccccc1 | 0.0693% [at 30.3 µM] | –
26 | CC(=O)OCC(=O)NCCCOc1cccc(CN2CCCCC2)c1 | 29.3% [at 30.3 µM] | –
27 | COC(=O)c1cc(Cl)cc(Cl)c1 | 1.31% | –
28 | O=C(O)O | -18.2% [at 5.99 µM] | –
29 | CC/C=C\CCOC(C)OCC (stereo not given) | 6.48% [at 30.3 µM] | –
30 | OC[C@H]1O[C@@H](n2cnc3c(=S)nc[nH]c32)[C@H](O)[C@@H]1O | -0.835% [at 30.3 µM] | –
31 | CC1(C)CC(=O)CC(C)(C)N1 | -27.2% | –
32 | CCc1cc(Cc2cc(CC)c(N)c(CC)c2)cc(CC)c1N | – | 40.8 µM (active)
33 | O=C(O)c1c(Cl)ccc(Cl)c1Cl | -8.46% | –
34 | C[C@]12CCC(=O)C=C1C=C[C@@H]1[C@@H]2CC[C@@]2(C)[C@H]1CC[C@@]21CCC(=O)O1 | -9.13% [at 30.3 µM] | –
35 | Cc1nc2ccc(CN(C)c3ccc(C(=O)N[C@@H](CCC(=O)O)C(=O)O)s3)cc2c(=O)[nH]1 | -6.73% [at 30.3 µM] | –
36 | O=c1cc(O)c(Cl)c[nH]1 | 18.4% [at 30.3 µM] | –
37 | O=C(O)[C@H](O)c1ccccc1 | 17.3% [at 30.3 µM] | –
38 | O=C(N/N=C/c1ccc([N+](=O)[O-])o1)c1ccc(O)cc1 | 1.12% [at 30.3 µM] | –
39 | C=CCCCCCCCCCCCCCC | 3.4% [at 13.5 µM] | –
40 | CN1CCN(c2ccccc2/C=C2\SCCN(c3ccc(Cl)c(Cl)c3)C2=O)CC1 | -1.35% | –
